Data published in paper PMC5540273 (PLoS ONE, 2017).

Experiments:
Conditions in all cases: concentration: 1 μM, replicates: in singlicate; n = 1
[1] = tested on: T1, DMPK2
T1 construct: gene CDC42BPG

[2] = tested on: DMPK
[3] = tested on: T2, DRAK1
T2 construct: gene STK17A

[4] = tested on: T3, DRAK2
T3 construct: gene STK17B

[5] = tested on: DYRK1A
[6] = tested on: DYRK1B
[7] = tested on: DYRK2
[8] = tested on: EGFR
[9] = tested on: EIF2AK1
[10] = tested on: EPHA1
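Also: KINOMEscan kinase panel screen.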

`COc1ccc(CSc2nnc(-c3ccc4nccn4c3)o2)cc1C(F)(F)F` was tested, and the “%Inh” value [1] was 2%, the “%Inh” value [2] was 41% and the “%Inh” value [3] was 31%. For the same compound, the “%Inh” value [4] was 0%, the “%Inh” value [5] was 41% and the “%Inh” value [6] was 41%. For the same compound, the “%Inh” value [7] was 0%, the “%Inh” value [8] was 4% and the “%Inh” value [9] was 7%. The “%Inh” value [10] was 0%.

`CNc1nc(-c2ccc3c(N)n[nH]c3c2)cc(N2C[C@@H](C(=O)Nc3ccccc3)CC[C@H]2C)n1` [GSK2298859] was tested, and the “%Inh” value [1] was 13%, the “%Inh” value [2] was 0% and the “%Inh” value [3] was 97.6%. For the same compound, the “%Inh” value [4] was 80%, the “%Inh” value [5] was 15% and the “%Inh” value [6] was 0%. For the same compound, the “%Inh” value [7] was 10%, the “%Inh” value [8] was 31% and the “%Inh” value [9] was 0%. For the same compound, the “%Inh” value [10] was 14%.

With `COc1ccc(CSc2nnc(-c3ccc4c(c3)CCO4)o2)cc1` the “%Inh” value [1] was 0%, the “%Inh” value [2] was 0% and the “%Inh” value [3] was 0%. The “%Inh” value [4] was 3%, the “%Inh” value [5] was 0% and the “%Inh” value [6] was 35%. The “%Inh” value [7] was 0%, the “%Inh” value [8] was 0% and the “%Inh” value [9] was 0%. The “%Inh” value [10] was 0%.

For `Nc1nccc(-c2c(-c3ccc(F)cc3)ncn2C2CCN(Cc3ccccc3)CC2)n1` [SB-219980], the “%Inh” value [1] was 52%, the “%Inh” value [2] was 0% and the “%Inh” value [3] was 10%. The “%Inh” value [4] was 14%, the “%Inh” value [5] was 0% and the “%Inh” value [6] was 0%. For the same compound, the “%Inh” value [7] was 14%, the “%Inh” value [8] was 10% and the “%Inh” value [9] was 0%. For the same compound, the “%Inh” value [10] was 0%.

With `CS(=O)(=O)CCNCc1nc(-c2ccc3ncnc(Nc4ccc5c(cnn5Cc5ccccc5)c4)c3c2)cs1.Cl.Cl` [GW569716] the “%Inh” value [1] was 0%, the “%Inh” value [2] was 0% and the “%Inh” value [3] was 35%. The “%Inh” value [4] was 21%, the “%Inh” value [5] was 36% and the “%Inh” value [6] was 0%. For the same compound, the “%Inh” value [7] was 0%, the “%Inh” value [9] was 0% and the “%Inh” value [10] was 14%.

`CN1c2ccc(-c3ccc(C(N)=O)cc3)cc2-c2[nH]ncc2S1(=O)=O` was tested, and the “%Inh” value [1] was 0%, the “%Inh” value [2] was 0% and the “%Inh” value [3] was 52%. The “%Inh” value [4] was 15%, the “%Inh” value [5] was 34% and the “%Inh” value [6] was 24%. The “%Inh” value [7] was 0%, the “%Inh” value [8] was 0% and the “%Inh” value [9] was 0%. The “%Inh” value [10] was 8%.

In the case of `COC(=O)c1cccc(NC(=O)NC2CCN(c3ccnc(Nc4ccc(F)cc4)n3)C2)c1` (centres unmarked) [GSK1379725], the “%Inh” value [1] was 0%, the “%Inh” value [2] was 0% and the “%Inh” value [3] was 0%. For the same compound, the “%Inh” value [4] was 0%, the “%Inh” value [5] was 18% and the “%Inh” value [6] was 0%. For the same compound, the “%Inh” value [7] was 0%, the “%Inh” value [8] was 0% and the “%Inh” value [9] was 0%. For the same compound, the “%Inh” value [10] was 8%.

With `COc1ccc(Nc2nccc(-c3ccc(NC(=O)c4cc5cc(F)ccc5[nH]4)cc3)n2)cc1` [GSK1229496] the “%Inh” value [1] was 4%, the “%Inh” value [2] was 0% and the “%Inh” value [3] was 69%. The “%Inh” value [4] was 19%, the “%Inh” value [5] was 14% and the “%Inh” value [6] was 0%. The “%Inh” value [7] was 0%, the “%Inh” value [8] was 14% and the “%Inh” value [9] was 0%. For the same compound, the “%Inh” value [10] was 0%.

For `COc1cc2ncnc(Nc3cccc(Br)c3)c2cc1OC.Cl` [GI230329], the “%Inh” value [1] was 5%, the “%Inh” value [2] was 6% and the “%Inh” value [3] was 34%. For the same compound, the “%Inh” value [4] was 0%, the “%Inh” value [5] was 15% and the “%Inh” value [6] was 0%. The “%Inh” value [7] was 21%, the “%Inh” value [9] was 47% and the “%Inh” value [10] was 18%.

In the case of `Nc1ncnc2occ(-c3ccc4c(c3)CCN4C(=O)Cc3cc(F)ccc3F)c12` [GSK2645446], the “%Inh” value [1] was 51%, the “%Inh” value [2] was 7% and the “%Inh” value [3] was 0%. The “%Inh” value [4] was 0%, the “%Inh” value [5] was 6% and the “%Inh” value [6] was 0%. The “%Inh” value [7] was 0%, the “%Inh” value [8] was 18% and the “%Inh” value [9] was 0%. The “%Inh” value [10] was 11%.

`CS(=O)(=O)CCNCc1nc(-c2ccc3ncnc(Nc4ccc(OCc5ccccc5)c(Cl)c4)c3c2)cs1.Cl` [GW582764] was tested, and the “%Inh” value [1] was 0%, the “%Inh” value [2] was 0% and the “%Inh” value [3] was 4%. The “%Inh” value [4] was 0%, the “%Inh” value [5] was 19% and the “%Inh” value [6] was 0%. The “%Inh” value [7] was 0%, the “%Inh” value [9] was 0% and the “%Inh” value [10] was 8%.

With `COc1ccc(Nc2nccc(N3CCC(NC(=O)C(C)c4ccc(Cl)cc4)C3)n2)cc1` (centres unmarked) [GSK1379735] the “%Inh” value [1] was 0%, the “%Inh” value [2] was 0% and the “%Inh” value [3] was 8%. The “%Inh” value [4] was 0%, the “%Inh” value [5] was 12% and the “%Inh” value [6] was 0%. The “%Inh” value [7] was 3%, the “%Inh” value [8] was 14% and the “%Inh” value [9] was 77%. For the same compound, the “%Inh” value [10] was 0%.

In the case of `COC(=O)C(Cc1ccccc1)NC(=O)NC1CCN(c2ccnc(Nc3ccc(F)cc3)n2)C1` (centres unmarked) [GSK1379714], the “%Inh” value [1] was 0%, the “%Inh” value [2] was 0% and the “%Inh” value [3] was 0%. For the same compound, the “%Inh” value [4] was 0%, the “%Inh” value [5] was 10% and the “%Inh” value [6] was 10%. The “%Inh” value [7] was 0%, the “%Inh” value [8] was 31% and the “%Inh” value [9] was 0%. For the same compound, the “%Inh” value [10] was 7%.

For `Cc1ccc(-c2nc(Nc3ccncc3)c3ccccc3n2)s1` [GSK189015], the “%Inh” value [1] was 13%, the “%Inh” value [2] was 0% and the “%Inh” value [3] was 5%. For the same compound, the “%Inh” value [4] was 0%, the “%Inh” value [5] was 28% and the “%Inh” value [6] was 3%. The “%Inh” value [7] was 27%, the “%Inh” value [8] was 25% and the “%Inh” value [9] was 0%. The “%Inh” value [10] was 16%.

`Cc1ccc(NC(=O)Nc2ccccc2)cc1-c1ccc(C(=O)Nc2ccncc2)cc1` [GSK1398471] was tested, and the “%Inh” value [1] was 9%, the “%Inh” value [2] was 0% and the “%Inh” value [3] was 9%. For the same compound, the “%Inh” value [4] was 0%, the “%Inh” value [5] was 9% and the “%Inh” value [6] was 0%. The “%Inh” value [7] was 14%, the “%Inh” value [8] was 10% and the “%Inh” value [9] was 0%. The “%Inh” value [10] was 24%.

With `Cc1cccc2c(-c3ccncn3)c(-c3ccc(F)cc3)nn12` [GW515532] the “%Inh” value [1] was 24%, the “%Inh” value [2] was 0% and the “%Inh” value [3] was 0%. The “%Inh” value [4] was 0%, the “%Inh” value [5] was 23% and the “%Inh” value [6] was 0%. The “%Inh” value [7] was 13%, the “%Inh” value [8] was 47% and the “%Inh” value [9] was 0%. The “%Inh” value [10] was 16%.

For `Cc1ccc(NC(=O)c2ccc(Cl)cc2)cc1-c1ccc(C(=O)Nc2ccncc2)cc1` [GSK1398467], the “%Inh” value [1] was 0%, the “%Inh” value [2] was 0% and the “%Inh” value [3] was 5%. The “%Inh” value [4] was 0%, the “%Inh” value [5] was 4% and the “%Inh” value [6] was 0%. For the same compound, the “%Inh” value [7] was 0%, the “%Inh” value [8] was 33% and the “%Inh” value [9] was 0%. The “%Inh” value [10] was 19%.
